HP1b chromo inh – inhibitors of HP1-beta chromodomain binding to methylated histone tails; actives 0.56% (n = 390,000); AlphaScreen HP1-beta / biotin-H3K9me3 peptide binding; Potency, µM (highest dose often 114 µM), most hits filed as inhibitors; AID 540317; P83916; further: nearly all actives have a fitted effect of over 70% in size
Target sequence (P83916 whole entry, looked up): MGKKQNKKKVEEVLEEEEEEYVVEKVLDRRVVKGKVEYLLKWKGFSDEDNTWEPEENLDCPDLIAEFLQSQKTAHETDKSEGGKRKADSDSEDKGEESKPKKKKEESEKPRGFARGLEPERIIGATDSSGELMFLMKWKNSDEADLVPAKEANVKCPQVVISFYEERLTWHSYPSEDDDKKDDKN
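Compound inhibition of the preformed complex between 50 nM HP1-beta and 50 nM biotinylated H3K9me3 peptide was read by AlphaScreen. Buffer was PBS pH 7.4 with 0.01% Tween-20. Incubations ran 30 min at room temperature, with 10 ug/mL donor/acceptor beads.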
BAZ2B inh – blocks human BAZ2B. Potency, µM (doses to about 114 µM), usual class: inhibitors. AlphaScreen BAZ2B-H3K14Ac peptide displacement. actives 4.4% (n = 360,000). Q9UIF8; further: nearly all actives have a fitted effect of over 60% in size
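AlphaScreen displacement of biotin-H3(5-23)K14Ac peptide (50 nM final) from BAZ2B (50 nM final) in PBS pH 7.4, 0.01% Tween-20; complex preformed 30 min RT, then compounds (top 110 uM) 30 min RT, beads 20 min dark.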
JMJD2A Tudor – JMJD2A Tudor domain (human) inhibition. O75164. AlphaScreen JMJD2A-Tudor / H3K4me3 peptide binding. Potency, µM (series often up to 114 µM), usual class: inhibitors. actives 4.4% (n = 390,000); further: nearly all actives have a fitted effect of over 50% in size
G9a inh – inhibitors of human histone lysine methyltransferase G9a; AID 504332; G9a H3K9 monomethylation, AlphaScreen, 2 h; Potency, µM (titrated, usually from 102 µM), most hits filed as inhibitors; actives 8.8% (n = 350,000); further: nearly all actives have a fitted effect of over 75% in size
Target sequence (Q96KQ7 913-1193 limits assumed): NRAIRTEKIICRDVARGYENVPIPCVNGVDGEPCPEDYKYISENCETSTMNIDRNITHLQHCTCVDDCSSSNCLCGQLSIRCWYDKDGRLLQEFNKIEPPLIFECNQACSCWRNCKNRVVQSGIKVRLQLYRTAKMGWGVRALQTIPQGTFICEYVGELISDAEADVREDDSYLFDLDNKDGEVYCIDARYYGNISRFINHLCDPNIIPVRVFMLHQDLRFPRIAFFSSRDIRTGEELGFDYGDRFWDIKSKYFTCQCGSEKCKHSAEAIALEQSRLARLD
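G9a (20 nM) preincubated 15 min RT with compounds, then 500 nM biotinylated H3K9 peptide and 20 uM SAM added; 2 h RT reaction. Monomethyl-H3K9 product detected by AlphaScreen with anti-H3K9me1 antibody, streptavidin donor and anti-rabbit IgG acceptor beads.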
L3MBTL1 block – inhibitors of human L3MBTL1; Q9Y468; AlphaScreen L3MBTL1–H3K9me1 peptide binding; Potency, µM (highest dose often 57.1 µM), hits mostly inhibitors; actives 0.66% (n = 230,000); AID 485360; further: nearly all actives have a fitted effect of over 60% in size
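Displacement of a biotinylated histone H3(1-15) peptide monomethylated at Lys9 (75 nM) from L3MBTL1 (50 nM) was measured by AlphaScreen after a 30 min room-temperature compound incubation; cefsulodin titration served as intraplate control.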
Sfp PPTase inh – inhibitors of Bacillus subtilis Sfp phosphopantetheinyl transferase. Q9F4F7. Biochemical Sfp PPTase activity, qHTS. Potency, µM, hits mostly inhibitors. actives 3.5% (n = 310,000);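 further: the enzyme is Sfp with the accession as filed and its product quenches rhodamine fluorescence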
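With Hepes-Na pH 7.6 buffer containing 10 mM MgCl2, Sfp (15 nM) modified BHQ-2-YbbR (12.5 uM) using rhodamine-CoA (5 uM). Two reads 30 minutes apart at 525/598 nm yielded each well's rate.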
Hits are given with their value; 0 = inactive; ? = inconclusive; - = no result given; ! = not active in a repeat; [ ] = another dose, or the depositor's remark. This is a sample that favours compounds with a hit; in the whole collection about 12% have one here. The call rests on the fitted dose curve; in most records, active means well fitted curve in the direction sought with a large enough effect; inconclusive means small, poorly fitted or top-dose-only effect, or another doubt; inactive means no such curve, though single readings can be large; an effect the other way counts as inactive or inconclusive.

SMILES	HP1b chromo inh	BAZ2B inh	JMJD2A Tudor	G9a inh	L3MBTL1 block	Sfp PPTase inh
COc1ccc(-c2csc(NC3=NCCCCC3)n2)cc1	0	0	0	0	0	0
Cc1ccc2nc(NNC(=O)c3ccc4c(c3)OCCO4)sc2c1	0	?	?	11µM	0	?
O=C(O)c1cccc(NC(=O)c2cn(-c3ccccc3)nc2-c2ccncc2)c1	?	?	0	31.6µM	0	0
CSc1nc(-c2ccco2)nn1C(=O)c1ccc(C)cc1	0	0	0	44.7µM	0	?
Cc1ccc(-n2cnc3cc(C(=O)NC4CCCCCC4)ccc32)cc1Cl	0	0	?	0	-	-
COc1ccc(NC2CCCN(C(=O)c3cn(C)c4ccccc34)C2)cc1 (configuration not stated)	0	?	0	17.8µM	-	0
O=[N+]([O-])c1ccccc1N=Nc1ccc(O)cc1O	?	-	56µM	-	-	-
CN1CCN(C(=O)c2cc3c(=O)n4ccccc4nc3s2)CC1	0	0	0	50µM	-	0
COc1ccc(NS(=O)(=O)c2cc3c(cc2C)N(C)CCO3)c(OC)c1	0	50µM	?	?	0	0
CCOC(=O)CC(=O)c1[nH]c(C)c(C(=O)OCC)c1C	0	79µM	0	0	0	0
N#Cc1ccc(NCCc2ccccn2)c([N+](=O)[O-])c1	0	0	0	-	0	0
O=C(NN1C(=O)C2C3C=CC(O3)C2C1=O)c1cccc(Br)c1 (configuration not stated)	0	0	0	?	0[11.4 µM]	40µM
Cc1ccc(N2CCN(C(=O)C3CCN(c4ncnc5c4nc4n5CCCCC4)CC3)CC2)c(C)c1	0	0	0	0	-	-
CS(=O)(=O)c1ccc(C(=O)OCC(=O)NC2CCS(=O)(=O)C2)cc1[N+](=O)[O-] (configuration not stated)	0	0	0	0	0	0
COc1cc(Cl)c(C)cc1NC(=O)c1nn(-c2ccc(C)cc2)c(=O)n(C)c1=O	0	0	0	0	-	-
CN(c1ccc([N+](=O)[O-])cc1C(N)=O)C1CCCCC1	0	79µM	0	0	0	0
O=C(COc1ccc(Cl)cc1)Nc1ccccc1C(=O)OCc1cc(=O)n2ccsc2n1	0	0	0	0[12.7 µM]	-	-
C=CCn1c(-c2oc3nc(-c4ccccc4)cc(-c4ccccc4)c3c2N)n[nH]c1=S	?	0	?	31.6µM	0	0
O=c1[nH]c(=O)c2nnc(N/N=C\c3ccc(O)cc3)nc2[nH]1	0	?	?	11µM	-	?
COc1ccc(C2=C(C)C(=O)N(Cc3ccc(C(=O)Nc4cc(C)ccc4C)cc3)S2(=O)=O)cc1	0	0	0	0	-	-
Cc1ccc(C2CC(=O)Oc3c(C(C)C)ccc(C)c32)cc1 (configuration not stated)	-	-	-	0	-	0
N#Cc1ccccc1CSc1ccc(-c2nc3ccccc3[nH]2)cn1	0	0	0	?	0	4.5µM
CCc1ccccc1NC(=O)C(=O)c1cc(C)n(-c2ccccc2F)c1C	0	0	0	0	-	-
Cc1oc(C(=O)O)cc1CSCc1ccoc1C(=O)O	0	?	?	44.7µM	?	0
N#Cc1ccccc1NC(=O)CSc1ccc([N+](=O)[O-])cn1	0	0	0	50µM	-	0
SMILES	HP1b chromo inh	BAZ2B inh	JMJD2A Tudor	G9a inh	L3MBTL1 block	Sfp PPTase inh
Cc1c(C(=O)OCC2CCCCC2)[nH]c2c1C(=O)CC(c1ccccc1Cl)C2 (configuration not stated)	0	0	0	0	-	-
COc1ccc(-c2[nH]c(-c3ccc(C)cc3)nc2SCC(=O)Nc2nccs2)cc1	?	?	?	45µM	0	0
O=C(CSc1nc(=O)[nH]c2c1CCCC2)Nc1ccc(Cl)c(Cl)c1	0	0	0	0	-	-
NC(=O)C(CC(=O)O)NC(=O)[C@@H]1CCOc2c(I)cc([N+](=O)[O-])cc2C(=O)N[C@@H](CCC(=O)O)C(=O)N[C@@H](CO)C(=O)N1 (some centres not stated)	0	?	?	7.94µM	0	0
Cc1ccc(CC2CC(=O)N(Cc3ccco3)C2=O)cc1 (configuration not stated)	0	0	0	39.8µM	0	35.5µM
Cc1ccc(S(=O)(=O)N2CCc3nc(COc4ccccc4)c4c(c3C2)CO[C@@H](C)C4)cc1	-	-	-	-	-	0
O=C(CNC(=O)c1ccc(Cl)cc1)OC(C(=O)Nc1cc(C(F)(F)F)ccc1Cl)c1ccccc1 (configuration not stated)	-	-	0	-	-	-
Fc1ccc(Nc2nc(N/N=C/c3ccco3)nc(N3CCCCC3)n2)cc1	0	?	?	39.8µM	0	0
O=C(Cn1nc(C(F)F)cc1C(F)F)NNC(=S)Nc1ccc(F)cc1	0	0	0	?	-	0
O=C1c2oc3ccccc3c(=O)c2C(c2ccccc2F)N1Cc1ccc2c(c1)OCO2 (configuration not stated)	0	0	0	0	-	-
Cc1nn2c(=O)cc(COC(=O)c3ccco3)nc2s1	0	0	0	0	-	-
CN(C)CCCN=Cc1c(-c2ccccc2)[nH]n(-c2nc3ccccc3s2)c1=O	0	?	0	-	0	50.1µM
O=C(O)COc1ccc(/C=C/c2ccc3cccc([N+](=O)[O-])c3n2)cc1	?	56µM	?	28µM	0	0
Cc1ccc(CSc2nnc(-c3ccncc3)n2N)cc1	0	0	0	0[12.7 µM]	0	?
Cc1cc(C(=O)Nc2cnc3ccccc3c2)ccc1[N+](=O)[O-]	0	0	0	0	0	0
COc1ccc(-c2csc(NC(=O)CSCc3c(C)noc3C)n2)cc1OC	0	?	0	-	-	0
O=c1c(-c2ccc(F)cc2)nc2cnc(N3CCOCC3)nc2n1C[C@H]1CCCO1	-	-	-	0[12.7 µM]	-	0
O=C(CCNS(=O)(=O)c1ccc2c(c1)CCN2C(=O)C1CC1)Nc1ccc(OC(F)(F)F)cc1	0	0	?	0	-	-
CC(C)(C)c1cc(Br)c(O)c(N=Nc2ccc(S(=O)(=O)N3CCOCC3)cc2)c1	?	7.94µM	5.62µM	14.1µM	0	0
COc1ccc(-c2nn(-c3ccccc3)cc2C(=O)NC(=S)NNC(=O)c2ccncc2)cc1	?	0	?	31.6µM	-	0
CC1CC(OCC(O)CN2CCOCC2)CC(C)(C)C1 (configuration not stated)	0	0	0	0	0	0
